From PubChem
KB-3-1 tox – kills parental KB-3-1 adenocarcinoma cells; KB-3-1 viability, CellTiter-Glo ATP luminescence, 72 h; Potency, µM (doses to about 46.1 µM), most hits filed as cytotoxic; hit rate 1.4% among 400,000; also: potency is read from the fitted curve at half-maximal effect; % is scaled to controls: 0 for no effect and ±100 for the full control effect; nearly all actives have a fitted effect of over 60% in size
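Using CellTiter-Glo luminescence, growth of non-resistant KB-3-1 adenocarcinoma cells is assessed 72 h after pin-tool compound addition at 37 °C. Normalized responses across the concentration series yield fitted curves.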
S-ASM inh – blocks human secretory acid sphingomyelinase. AID 504937. Potency, µM (doses to about 57.5 µM), for inactives: at the top dose activity change, negative = inhibition, hits mostly inhibitors. hit rate 0.006% among 340,000. P17405. placental ASM, HMU-PC fluorogenic substrate, 60 min; also: potency is read from the fitted curve at half-maximal effect
Target sequence (P17405 47-631 limits assumed): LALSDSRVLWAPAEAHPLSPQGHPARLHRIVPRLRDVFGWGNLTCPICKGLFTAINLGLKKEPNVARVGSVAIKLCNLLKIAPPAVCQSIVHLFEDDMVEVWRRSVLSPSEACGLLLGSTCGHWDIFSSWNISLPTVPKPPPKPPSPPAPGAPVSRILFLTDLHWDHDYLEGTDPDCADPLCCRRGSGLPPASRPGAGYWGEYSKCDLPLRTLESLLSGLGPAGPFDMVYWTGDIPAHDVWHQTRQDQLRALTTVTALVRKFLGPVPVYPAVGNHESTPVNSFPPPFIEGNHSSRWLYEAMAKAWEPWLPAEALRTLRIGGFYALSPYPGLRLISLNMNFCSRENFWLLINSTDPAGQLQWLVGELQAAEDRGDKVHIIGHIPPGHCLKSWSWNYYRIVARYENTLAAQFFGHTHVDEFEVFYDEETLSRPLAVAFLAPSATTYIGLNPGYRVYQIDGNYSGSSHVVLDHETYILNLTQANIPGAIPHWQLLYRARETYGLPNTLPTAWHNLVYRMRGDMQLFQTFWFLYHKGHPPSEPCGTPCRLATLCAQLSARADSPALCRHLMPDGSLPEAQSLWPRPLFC
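Fluorescence read-out (Ex 386 nm, Em 447 nm) after stopping the reaction at pH 10. Enzyme: ASM from human placenta; substrate HMU-PC0, 9 uM final; 60 min, 37 °C. Compound preincubation 10 min, ambient temperature.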
Giardia killer – kills Giardia lamblia; hit rate 0.15% among 340,000; Giardia lamblia trophozoite viability; activity change, % at 7.66 µM, hits read low; in the data active = activity change below about -80%; inconclusive = between about -30% and that limit;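 also: parasites exposed to compound for two days anaerobically before the ATP read; % is scaled to controls: 0 for no effect and ±100 for the full control effect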
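Giardia trophozoites, 100 cells per well, were exposed to compounds for 48 hrs at 37 deg C under anaerobic conditions; viability was then read as ATP content by bioluminescence after 15-30 min at room temperature.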
MCF10A rerep – induces DNA re-replication in MCF 10a normal breast cells. MCF 10A DNA re-replication, Hoechst nuclear intensity, 48 h. Potency, µM (series often up to 46.1 µM), for the others: at the highest dose activity, positive = re-replication, most hits filed as activators. AID 624296. hit rate 2.9% among 350,000; also: potency is read from the fitted curve at half-maximal effect; % of control where 0% means no effect; nearly all actives have a fitted effect of over 50% in size
KB-V1 MDR tox – kills drug-selected multidrug resistant KB-V1 cells; Potency, µM (highest dose often 46.1 µM), actives largely listed as cytotoxic; KB-V1 MDR cells viability, CellTiter-Glo, 72 h; hit rate 3.4% among 400,000; AID 1347076; also: potency is read from the fitted curve at half-maximal effect; % is scaled to controls: 0 for no effect and ±100 for the full control effect; nearly all actives have a fitted effect of over 60% in size
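Potencies derive from concentration-effect curves fitted to normalized luminescence (CellTiter-Glo) of KB-V1 cells treated for 72 h at 37 degrees C in phenol-red-free DMEM containing 10% FBS.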
SW480 rereplic – DNA re-replication induction in SW480 cells; SW480 DNA re-replication, Hoechst DNA content imaging, 48 h; Potency, µM (doses to about 46.1 µM), inactives show at the highest dose re-replication activation, hits mostly activators; hit rate 1.8% among 340,000; also: potency is read from the fitted curve at half-maximal effect; % of control where 0% means no effect; nearly all actives have a fitted effect of over 55% in size
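DNA re-replication was detected as more nuclei of elevated Hoechst intensity after 48 hr exposure to compound (23 nL pinned per well of 250 cells).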
The depositor's hits bear a star; i = inactive; ? = inconclusive; . = not tested or not shown; ! = a repeat was not active; [ ] = dose if it differs, or a comment. Only some compounds are listed: those with a hit (about 6.9% of all), similar ones and a draw of the others. Unless noted, calls follow the shape of the dose curve; as a rule, active = well fitted curve in the direction sought with a large enough effect; inconclusive = small, poorly fitted or top-dose-only effect, or another doubt; inactive = no such curve, though single readings can be large; an effect the other way counts as inactive or inconclusive.

SMILES	KB-3-1 tox	S-ASM inh	Giardia killer	MCF10A rerep	KB-V1 MDR tox	SW480 rereplic
Cc1ccsc1C(=O)N/N=C/c1ccc2c(c1)OCO2	?	2%	10	22%	18µM*	-20%
COc1cc(C(=O)N2CCN(c3ccccc3)CC2)c2ccccc2n1	0.58µM*	2%	13	?	?	10µM*
Cc1ccc(S(=O)(=O)NCCN=C(CN2CCOCC2)NS(=O)(=O)c2ccc(C)cc2)cc1	i	1%	5	256%[0.0737 µM]	i	-3%
Cc1cc(C)c(NC(=O)CSc2nnc(-c3ccncc3)n2Cc2ccco2)c(Cl)c1	?	3%	-5	0%	23µM*	-4%
CC(NC(=O)C1(S(=O)(=O)c2ccc(Cl)cc2)CC1)c1ccccc1 (configuration not stated)	i	2%	-9	20%	21µM*	146%
Cc1cccc(-c2nc(SCC(=O)N3CCc4ccccc43)c3c(=O)n(C)c(=O)n(C)c3n2)c1	i	.	.	.	i	.
Cn1cnc([N+](=O)[O-])c1Oc1cccc2ccccc12	21µM*	13%	-4	21µM*	?	?
Cc1ccc(OCCOC(=O)Nc2ccccc2)cc1	i	-1%	3	3%	?	-2%
CN(C)c1ccc(/C=C/c2sc3ccccc3[n+]2Cc2ccccc2)cc1	i	.	.	.	?	.
CC(C)(C)OC(=O)N1CCCN(C(c2ccnc3ccccc23)c2nnnn2-c2ccc3c(c2)OCCO3)CC1 (configuration not stated)	?	.	.	.	i	.
CNc1nc(C)c(C(=O)OCc2ccccc2)s1	i	0%	5	?	21µM*	1%
COc1cccc(NC(=O)C2CCC(CNS(=O)(=O)c3csc(C(N)=O)c3)CC2)c1 (configuration not stated)	i	.	.	.	i	.
CCc1ccccc1N1C(=O)N(CC(=O)c2ccc(Cl)cc2)c2ccccc2S1(=O)=O	i	.	.	.	i	.
CCc1cc(=O)[nH]c(SCCc2ccccc2)n1	13µM*	0%	-25	?	8.2µM*	3%
CCc1cccc(C)c1Nc1c(-c2cccc(O)c2)nc2nc(C)cc(C)n12	i	.	.	.	i	.
COC(=O)c1cccc(C(=O)Nc2ccc(C)cc2Br)n1	i	-9%	3	5%	15µM*	-11%
CCCCNC(=O)C(Sc1ccccc1)c1ccccc1 (configuration not stated)	i	3%	6	9%	15µM*	-58%
CCCc1nc2c(s1)CCc1onc(-c3ccc(OC)cc3)c1-2	i	-8%	16	8.2µM*	i	-2%
CCOC(=S)SCc1cn2ccc(C)cc2n1	i	0%	-7	16µM*	i	4%
COc1ccc(OC)c(C(=O)c2coc3ccc(O)cc23)c1	?	-2%	0	?	10µM*	?
CCOC(=O)c1cc2c(=O)n3cccc(C)c3nc2n(CC2CCCO2)c1=NC(C)=O (configuration not stated)	?	i	13	?	i	-3%
Cc1cc(C)c(NC(=O)CN(C)C(=O)C2CC(=O)N(c3cccc4ccccc34)C2)c(C)c1 (configuration not stated)	i	-1%	1	28%	i	-15%
Cc1ccccc1-c1nnc(SCC(=O)NC2CCCCC2)o1	i	0%	3	-3%	i	3%
CCCCOn1c(C)c(C(=O)OCC)c2c3nonc3ccc21	i	118%	43	?	8.2µM*	19%
CC1(C(=O)NS(=O)(=O)c2cccc(Cl)c2)CCN1C(=O)CCc1ccccc1 (configuration not stated)	i	.	.	.	i	.
SMILES	KB-3-1 tox	S-ASM inh	Giardia killer	MCF10A rerep	KB-V1 MDR tox	SW480 rereplic
Cc1ccc(NC(=O)c2cccc(N3CCCS3(=O)=O)c2)cc1	i	.	.	.	?	.
COc1ccc(NC(=O)c2oc3ccccc3c2NC(=O)Cc2coc3c(C)c(C)ccc23)cc1	i	.	.	.	i	.
O=C(CCNC(=O)c1ccc(Cl)cc1)Nc1cccc(S(=O)(=O)N2CCCCCC2)c1	i	-9%	-13	-15%	?	-90%
CCCCCCCCCCCCCCCC[n+]1ccc(C)c2ccccc21	3.7µM*	.	.	.	13µM*	.
Cc1ccc(-c2c(C#N)c(N)nc3c2CCCCC3)cc1	i	10%	-10	1%	i	2%
CCOC(=O)c1[nH]c2ccccc2c1NC(=O)c1ccc(OCC)cc1	i	.	.	.	i	.
O=C(CSc1nc(-c2ccccc2)nc2c1CCCC2)c1ccc(F)cc1	i	.	.	.	i	.
COc1ccc(Cl)cc1NC(=O)CN1C(=O)NC(Cc2c[nH]c3ccccc23)C1=O (configuration not stated)	?	-8%	-4	4%	21µM*	12%
CC(/C=N/NC(=O)Cc1cccs1)=C\c1ccccc1	i	1%	-28	?	i	21%
Cn1c(SCc2nc3ccccc3c(=O)[nH]2)nc2ccccc21	i	11%	28	-27%	?	2%
Nc1ccc2nc(CCCCCCc3nc4ccc(N)cc4[nH]3)[nH]c2c1	i	5%	6	-1%	i	-4%
Cc1cccc(Oc2cc([N+](=O)[O-])cc3c2C(=O)Nc2ccccc2O3)c1	?	-27%	6	?	2.6µM*	4%
CC(C)[C@H](NC(=O)c1ccc(C(C)(C)C)cc1)C(=O)N1CCN(Cc2ccc3c(c2)OCO3)CC1	?	5%	-13	18µM*	?	?
CCOc1ccc(/C=C/C(=O)c2c(O)c3ccccc3oc2=O)cc1	i	-3%	-18	?	12µM*	?
CC(=O)c1cccc(NC(=O)C(C)OC(=O)c2ccc(Br)o2)c1 (configuration not stated)	i	1%	-9	-3%	?	0%
Cc1ccc(-c2cccc(C(=O)NCCc3ccccc3)n2)c2ccccc12	i	-7%	4	-3%	i	?
